Laboratory results: PubChem BioAssay AID1745850 (National Center for Advancing Translational Sciences (NCATS), 2022)
In all, about 2,100 compounds went through this assay and about 260 (12%) were called active. Not shown: some 58% with an inconclusive outcome. The call rests on the fitted dose curve; in most records, active means well fitted cell-killing curve with a large enough effect; inconclusive means small, poorly fitted or top-dose-only effect, or effect the other way; inactive means flat fitted curve, though single readings scatter. Some of the results follow. Entries that show only a call come without a potency.

Assay: Viability Counterscreen for Confirmatory qHTS for Inhibitors of ATXN expression; further: nearly all actives have a fitted effect of over 50% in size
Details: HEK-293 ATXN2-luc cells viability, CellTiter-Fluor, 24 h
Method in brief: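 Luminescence read-out (SteadyGlo, 5 min) followed a 30 min Gly-Phe-AFC (25 uM final) viability fluorescence read. ATXN2-luciferase reporter cells were exposed 24 h to a dilution series. Medium-only wells served as the 100% inhibition reference.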
Potency means the concentration at half of the fitted maximal effect.

Compound	Potency
Nc1cccc2c1C(=O)N(C(=O)/C=C/c1cccc(Br)c1)C2=O	inactive
CCOC(=O)C1=CCN(S(=O)(=O)c2ccc(C)cc2)C1c1cccc(Cl)c1 (configuration not stated)	inactive
CC(C)=CCc1c(O)cc2oc3c(CC=C(C)C)c(O)c(O)c(CC=C(C)C)c3c(=O)c2c1O	inactive
O=C(N/N=C/c1c(O)n(Cc2ccccc2)c(=O)c2ccccc12)c1cccnc1	inactive
CCOc1ccc(/C=N/NC(=O)C(O)c2ccccc2)c(O)c1 (configuration not stated)	inactive
COc1cc2ccnc(Cc3cccc(OC)c3OC)c2cc1OC	inactive
CCOC(=O)c1c2ccc(OCC(=O)N/N=C/c3ccc(C)cc3)cc2n2ccccc12	inactive
Cc1nc(-c2cccc(NC(=O)c3cccc(S(=O)(=O)N4CCCC4)c3)c2)cs1	28.2 µM (active)
CC(C)(C)c1ccc(Oc2ccc(N)cn2)cc1	inactive
Cc1cc(C)c(C(=O)N2CCCC(N3CCN(c4cccc(C(F)(F)F)c4)CC3)C2)o1 (configuration not stated)	inactive
CCc1nnc(NC(=O)c2ccc(S(=O)(=O)N(C)c3ccccc3)cc2)o1	inactive
Cc1cccn2c(=O)c3cc(C(=O)NCCc4ccccc4)c(=N)n(CCCn4ccnc4)c3nc12	inactive
Cc1cc(Cl)ccc1OCCCC(=O)NNC(=O)c1ccccc1O	inactive
Cc1ccc(S(=O)(=O)c2nc(NCc3ccc4c(c3)OCO4)sc2Cl)cc1	inactive
Cc1ccc(SCCC(=O)N/N=C/c2ccccc2O)cc1	inactive
CCc1ccc(CNC(=O)C2CCN(c3nnc(C)c4c(C)n(-c5ccc(C)cc5)nc34)CC2)cc1	20 µM (active)
COC(=O)COc1ccc(-c2nccc(-c3ccccn3)n2)cc1	inactive
Cc1cc(C(=O)CN2C(=O)c3ccccc3S2(=O)=O)c(C)n1CC1CCCO1 (configuration not stated)	inactive
COc1cc(Br)cc(/C=N/NC(=O)Cc2ccccc2)c1O	inactive
O=c1c2c(nc3c(-c4ccc(Cl)cc4)c[nH]n13)CCC2	inactive
N#Cc1nc(COc2ccc(-c3ccccc3)cc2)oc1NCc1cccnc1	inactive
Cc1cccc(NC(c2ccc(C)s2)c2ccc3ccc(C)nc3c2O)n1 (configuration not stated)	25.1 µM (active)
COc1ccc(C(=O)/C=C/c2cccc(OCc3ccccc3)c2)cc1CSCC(=O)O	inactive
Cc1ccc(Cc2cnc(N3C(=N)SC(C)C3=O)s2)cc1 (configuration not stated)	inactive
COc1cc(C=CC(=O)c2cc(OC)c(OC)c(OC)c2)cc(OC)c1OC	17.8 µM (active)
CC1(C)CC(N2CCN(Cc3ccccc3)CC2)=CC(=[N+]2CCCCC2)C1	inactive

Compound	Potency
CCC(C)n1cnc2c(c1=O)c1nc3ccccc3nc1n2-c1ccc2c(c1)OCCO2 (configuration not stated)	inactive
Cc1ccc(/C=C2\SC(=S)N(CCCC(=O)Nc3cc(C)on3)C2=O)cc1	inactive
Cc1cc(O)c(C(C)C)cc1N=Cc1ccccc1[N+](=O)[O-]	inactive
Cc1ccnc(NC(=O)CCCc2c[nH]c3ccccc23)c1	inactive
CCN(CCCn1c(=S)[nH]c2ccc(N3CCOCC3)cc2c1=O)c1ccccc1	inactive
CCc1ccc(C(O)c2ncc(-c3cccc(C(F)(F)F)c3)[nH]2)cc1 (configuration not stated)	inactive
O=C(CCCN1C(=O)S/C(=C\c2ccccc2)C1=O)NNC(=O)c1ccccc1O	inactive
CCCC/C(C)=N/NC(=O)c1cn(-c2ccccc2)nc1-c1ccccc1	inactive
CCOC(=O)Cn1cc(C(=O)c2ccco2)c2ccccc21	inactive
O=C(c1cc(COc2cccc(C(F)(F)F)c2)on1)N1CCC(c2ccncc2)CC1	inactive
Cc1ccc(NC(=O)CSc2ccc(Br)cc2)cc1S(=O)(=O)N1CCOCC1	inactive
CCC(=O)NC(c1ccc(Cl)cc1Cl)c1ccc2cccnc2c1O (configuration not stated)	7.94 µM (active)
Cc1ccc(SC2=C(N(C)C)C(=O)c3ccccc3C2=O)cc1	inactive
O=C(Nc1cccc(C(F)(F)F)c1)Oc1ccc(Cl)c2cccnc12	inactive
COc1ccc(CN(C)C(=O)c2cccc(NC(=O)CC3SC(N4CCCCC4)=NC3=O)c2)c(OC)c1 (configuration not stated)	35.5 µM (active)
O=[N+]([O-])c1ccc(NC(c2ccccc2)c2ccc3cccnc3c2O)cc1 (configuration not stated)	7.94 µM (active)
COc1ccc(CNC(=O)CSc2nc(-c3ccccc3)cc(-c3cccs3)c2C#N)cc1	inactive
O=c1c2c3c(sc2ncn1/N=C/c1ccc([N+](=O)[O-])o1)CCCC3	3.55 µM (active)
CN1CCC[C@H]1CCNc1ccc2c(=O)c3ccccc3n(C)c2c1	inactive
COc1ccc(/C=C2/CSC/C(=C/c3ccc(OC)c(OC)c3)C2=O)cc1OC	11.2 µM (active)
CC(C)N(Cc1ccccc1)C(=O)/C=C/c1ccccc1[N+](=O)[O-]	inactive
CCOC(=O)N1CCN(c2ccnc3cc(Cl)ccc23)CC1	inactive
Cc1ccc(SC2=C(Sc3ccc(C)cc3)C(=O)c3ccccc3C2=O)cc1	inactive
COc1ccccc1NS(=O)(=O)c1cccc(C(=O)N/N=C/c2ccc([N+](=O)[O-])o2)c1	15.8 µM (active)
CC(C(=O)c1ccc(-c2ccccc2)cc1)[n+]1cccc(NC(=O)c2ccccc2)c1 (configuration not stated)	inactive
Cc1ccc(Cc2cnc(NC(=O)/C(C#N)=C/c3ccc(-c4cccc([N+](=O)[O-])c4)o3)s2)cc1	22.4 µM (active)

Compound	Potency
O=[N+]([O-])c1ccc(O)c(/C=N/Nc2ccccn2)c1	10 µM (active)
Cn1c2c(c(=O)n(C)c1=O)C(C(F)(F)F)(C(F)(F)F)N=C(CCC1CCCCC1)N2	20 µM (active)
CCn1c(/C=C/c2ccc([N+](=O)[O-])o2)nc2ccccc2c1=O	10 µM (active)
O=C(N/N=C\c1cc(Cl)ccc1O)c1ccc(S(=O)(=O)N2CCCCC2)cc1	inactive
Cn1nnnc1Sc1ncnc2scc(-c3cccc(S(C)(=O)=O)c3)c12	22.4 µM (active)
Cc1ccc(CN2CC(C(=O)Nc3ncc(C)s3)CC2=O)cc1 (configuration not stated)	inactive
O=C(Nc1ccccc1C(=O)Nc1nnc(C(F)(F)F)s1)c1ccccc1	3.98 µM (active)
O=C(N/N=C/c1cc(Cl)ccc1O)c1cccnc1	inactive
COc1ccc(Nc2nc(N3CCCC3)c3ccccc3n2)cc1	35.5 µM (active)
Cc1cc(C)cc(NC(=O)CCc2nc3sc4c(c3c(=O)[nH]2)CCCC4)c1	inactive
CCC(C)(C)c1ccc(Oc2ccc(N)cc2)cc1	inactive
CCCCC(=O)N(C)c1c(CC)nc2c(OCc3ccc(Cl)cc3Cl)cccn12	inactive
CC(=O)c1ccc(N2CCc3ccccc3C2)c([N+](=O)[O-])c1	inactive
COc1ccc(-c2cc(CNc3nc(NC(C)C)nc4cc(-c5ccccc5)sc34)on2)cc1	22.4 µM (active)
C/C(=N\NC(=O)CSCc1ccc([N+](=O)[O-])cc1)c1ccccc1O	inactive
O=C(Nc1nonc1-c1ccc(Cl)cc1)c1ccccc1	inactive
COc1ccccc1NC(=S)NC(=O)c1ccc(Cn2cc(Br)cn2)cc1	inactive
S=C(Nc1ccccc1)Nc1ccc(OCc2ccc(Cl)cc2Cl)cc1	inactive
Cc1ccc(NC(=O)CCC(=O)c2cc(C)sc2C)nc1	inactive
COc1ccc(-c2cc(C3CCN(c4ccc(C(C)=O)cc4[N+](=O)[O-])CC3)[nH]n2)cc1	28.2 µM (active)
CC1CCN(C(=O)c2cc3nc(-c4ccccc4)cc(-c4ccccc4)n3n2)CC1	inactive
CS(=O)(=O)N(CC(O)CON=C1c2ccccc2-c2ccccc21)c1ccc(F)cc1 (configuration not stated)	inactive
CC(=O)c1sc(C(C)(C)C)cc1NC(=O)/C=C/C(=O)O	inactive
COc1ccc2c(c1)[nH]c1c(=O)n(/N=C/C3C(C)C=C(C)CC3C)c(=O)[nH]c12 (configuration not stated)	20 µM (active)
CCC(=O)c1ccc(OCC(O)CN(CCc2ccccc2)Cc2ccccc2)cc1 (configuration not stated)	inactive
COC(=O)c1ccsc1NC(=O)CN1CCN(Cc2ccc3c(c2)OCO3)CC1	inactive

Compound	Potency
CCc1noc(C)c1C(=O)N1CCSC1=Nc1cccc(Cl)c1C	inactive
COc1ccc(C(=O)NC(=C(Cl)Cl)S(=O)(=O)c2ccc(C)cc2)cc1	inactive
Cn1nnnc1Sc1ncnc2scc(Br)c12	20 µM (active)
Nc1ccc(Oc2ccccc2-c2ccccc2)cc1	inactive
CC(=O)c1ccc(S(=O)(=O)N2CCN(CCOc3ccc(Br)cc3)CC2)cc1	inactive
Cc1csc2ncnc(NC3CCN(Cc4ccccc4)CC3)c12	inactive
COC(=O)c1ccccc1S(=O)(=O)NNC(=O)Nc1ccccc1	inactive
Cc1nn(-c2ccccn2)c2c1C(=O)CC(C)(C)C2N=[N+]=[N-] (configuration not stated)	inactive
CCOC(=O)COc1ccc(Br)cc1/C=C/c1[nH]c(=O)[nH]c(=O)c1[N+](=O)[O-]	inactive
O=C(c1ccco1)N1CCN(c2ccnc3cc(Cl)ccc23)CC1	inactive
O=C(COc1ccc(F)cc1)N/N=C/c1cccc2cccnc12	inactive
Fc1ccc2[nH]c3c(NCc4ccccc4)ncnc3c2c1	inactive
CN(CCOc1ccc(Br)cc1)CC(O)COc1ccc(C#N)cc1 (configuration not stated)	inactive
CCOc1cc(/C=C(/C#N)c2nc3ccccc3[nH]2)ccc1Oc1ccc([N+](=O)[O-])cn1	inactive
Cc1cc(Nc2cccc([N+](=O)[O-])c2)n2c(nc3ccccc32)c1C#N	5.01 µM (active)
CCN(CC)C(=O)C1=C(C)N(CCC2=CCCCC2)C(=O)C(CC(=O)NC(c2ccccc2)c2ccccc2)C1 (configuration not stated)	inactive
CN(C)CCNC(=O)c1ccc(Cl)c2cc3ccccc3nc12	10 µM (active)
Cc1ccc(N/C(N)=N/c2nc(C)cc(N3CCCCC3)n2)c(C)c1	3.16 µM (active)
Nc1c(C(=O)NCc2ccc3c(c2)OCO3)c2nc3ccccc3nc2n1CCCN1CCOCC1	inactive
O=C(Nc1cccc(S(=O)(=O)C(F)F)c1)c1ccc(Cl)c(S(=O)(=O)N2CCOCC2)c1	28.2 µM (active)
CN(CCc1ccccc1)c1cc2c(c3c1ccn3C)C1CCC2O1 (configuration not stated)	inactive
Cc1ccc(Sc2nnc(Cc3ccccc3)c3ccccc23)cc1	inactive
Cc1cc2c(N=O)c(NO)ccc2[nH]1	12.6 µM (active)
OC[C@@H]1[C@@H](c2ccc(F)cc2)C(c2ccccc2)=NN1c1ccccc1	inactive
